Pf growth 48h: Primary qHTS for delayed death inhibitors of the malarial parasite plastid, 48 hour incubation | Potency, µM (series often up to 28.7 µM), for inactives: at the top dose activity change, negative = inhibition, actives largely listed as inhibitors | 5.9% of 310,000 active | P. falciparum luciferase growth in erythrocytes, 48 h | AID 504832, 2011; also: % is scaled to controls: 0 for no effect and ±100 for the full control effect
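Read-out is firefly luciferase luminescence from an integrated reporter in P. falciparum, so falling signal marks reduced parasite growth. Infected erythrocytes were at 2% hematocrit and 0.1% parasitemia (final) in Albumax-supplemented RPMI 1640.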
Pf growth 96h: Primary qHTS for delayed death inhibitors of the malarial parasite plastid, 96 hour incubation; Potency, µM (highest dose often 28.7 µM), inactives show at the top dose activity change, negative = inhibition, hits mostly inhibitors; P. falciparum luciferase reporter growth, 96 h; 6.9% of 320,000 active; AID 504834, 2011; also: % is scaled to controls: 0 for no effect and ±100 for the full control effect
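Readout is luminescence from an integrated firefly luciferase in P. falciparum. Red cells, 2% hematocrit and 0.05% parasitemia final, were cultured with compound through two parasite generations (96 hours) at 37 C, 5% CO2.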
SARS PLP yeast: qHTS of Yeast-based Assay for SARS-CoV PLP; S. cerevisiae expressing SARS-CoV PLpro, growth rescue; Potency, µM (top dose mostly 32.9 µM), for the others: top-dose activity, positive = growth rescue, hits mostly activators; 0.19% of 330,000 active; AID 485353, 2010; calls by dose curve; also: 0% is about no effect; nearly all actives have a fitted effect of over 55% in size
NS1 inh: qHTS Assay for Inhibitors of Influenza NS1 Protein Function. Potency, µM (titrated, usually from 46.1 µM), for the others: top-dose activity, positive = more growth. 0.4% of 270,000 active; calls by dose curve; also: actives are rising curves; nearly all actives have a fitted effect of over 50% in size
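S. cerevisiae expressing influenza A NS1, grown in glucose, washed, then diluted 1:100 into pH 6.0 -URA galactose medium with 23 nl compound. Growth recovery read as OD600; NS1-free strain serves as control.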
An asterisk follows results filed as active; ? = inconclusive; . = no result shown; ! = a repeat was not active; [ ] = dose if it differs, or a comment. Compounds with a hit are over-represented: about 10% of the library has one in this group of screens. Unless noted, calls follow the shape of the dose curve; as a rule, active = well fitted inhibition curve with a large enough effect; inconclusive = small, poorly fitted or top-dose-only effect, or another doubt; inactive = no such curve, though single readings can be large or run the other way. Potency is read from the fitted curve at half-maximal effect.

SMILES | Pf growth 48h | Pf growth 96h | SARS PLP yeast | NS1 inh
CCOC(=O)C1(Cc2cccc(F)c2)CCN(C(=O)Cn2cnnn2)CC1 | 16% | 2% | 4% | 3%
O=C(O)CSc1n[nH]c(=O)[nH]c1=O | . | . | . | -2%
CC(Oc1ccc2c(=O)c(-c3ccc(Cl)cc3)c(C(F)(F)F)oc2c1)C(=O)O (stereo unspecified) | 10µM* | 29% | 0% | 5%
Oc1ccc(CNc2cccc(C(F)(F)F)c2)c2cccnc12 | 10µM* | ? | ? | .
COc1ccccc1-n1c(SCC(=O)N2CCc3ccccc32)nc2c(c1=O)SCC2 | 12µM* | ? | 2% | ?
COc1ccc(O)c(CN2CCN(CCc3ccccc3)C(CCO)C2)c1 (stereo unspecified) | 0% | ? | -2% | -3%
Cc1cc(F)ccc1S(=O)(=O)Nc1ccccc1C(=O)Nc1ncn[nH]1 | -20% | -17% | 0% | -10%
COc1ccc(N2CCN(C(=O)CCCOc3cc(=O)n(C)c4ccccc34)CC2)cc1 | ? | 12µM* | 7% | -10%
COc1ccc(OCC(O)CNC2CCCC2)cc1 (stereo unspecified) | 4% | -27% | -3% | 12%
O=C(NCc1ccccc1)C(c1ccc(F)cc1)N(Cc1cccs1)C(=O)c1cnccn1 (stereo unspecified) | -10% | -13% | 11% | -4%
CCN(CC)C(=O)C1CCCN(C(=O)c2oc3ccc(C)cc3c2C)C1 (stereo unspecified) | 18% | 29% | -2% | -6%
Cc1ccc(NC(=O)c2cc(C)nn2-c2ccccc2)cc1 | . | 13µM* | -5% | 0%
Clc1cccc(Nc2nc(N3CCOCC3)nc(N3CCOCC3)n2)c1 | ? | ? | 2% | 6%
CCN1CCN(C(c2cccs2)C(C)NC(=S)NC2CCCCC2)CC1 (stereo unspecified) | -7% | -12% | 0% | 5%
COc1ccc(Cn2c(SCC(=O)NCc3ccco3)nc3ccsc3c2=O)cc1 | 13µM* | 0% | 2% | 2%
O=C(C1CCCO1)N1CCN(C(=S)Nc2cc(F)cc(F)c2)CC1 (stereo unspecified) | 18% | -16% | -4% | 0%
CC(=O)c1c(C)[nH]c(C(=O)Nc2cccc(S(=O)(=O)N3CCCCC3)c2)c1C | 9.3µM* | 9.3µM* | -1% | .
Nc1cc2ccncc2c2ccccc12 | 0.12µM* | ? | -8% | -31%
CC(C)COc1ccc(/C(O)=C2/C(=O)C(=O)N(CCN(C)C)C2c2ccncc2)cc1 (stereo unspecified) | 41% | 24% | -2% | -3%
NC(=S)N/N=C\c1c(OCc2ccccc2Cl)ccc2ccccc12 | 10µM* | 42% | 11% | .
CCO[C@@H]1OC(C(=O)N2CCCCCCC2)=C[C@H](C2CCCCC2)[C@H]1CCCO | 10µM* | ? | -1% | 2%
Cc1nn(Cc2cccc(C(=O)Nc3ccn(Cc4c(F)c(F)cc(F)c4F)n3)c2)c(C)c1[N+](=O)[O-] | . | 13µM* | 6% | 12%
COc1ccc(CN2C(=O)C(CC(C)C)Nc3ncnc(N4CCN(c5ccccn5)CC4)c32)cc1 (stereo unspecified) | ? | ? | -2% | .
Cc1ccc(-c2nc3cnccn3c2Nc2ccc3c(c2)OCO3)o1 | ? | ? | -2% | -38%
CN(C)c1cccc(C(=O)NNC(=O)C23CC4CC(CC(C4)C2)C3)c1 | . | . | -8% | .
SMILES | Pf growth 48h | Pf growth 96h | SARS PLP yeast | NS1 inh
N=C(N)CCNC(=O)[C@@H]1CCC(N)=N1 | . | . | . | -1%
Cc1c(NC(=O)c2ncn[nH]2)cccc1-c1nc2ccccc2s1 | 55% | 50% | -2% | -4%
Cc1nn(CC(=O)N2CCN(c3ccc(Cl)cc3)CC2)c(=O)c2cccn12 | -5% | ? | -2% | 7%
Cn1c2cc(B(O)O)sc2c2cnn(Cc3c(F)cccc3Cl)c(=O)c21 | 13µM* | 10µM* | -2% | .
COc1cc2cc(CCOC(=O)c3ccc(C#N)cc3)oc(=O)c2cc1OC | 6% | ? | -3% | .
CCc1c(C)sc2nc(C(C)C)nc(SCC(=O)N3CCc4ccccc4C3)c12 | 12µM* | 13µM* | 5% | 2%
Cc1ccc(S(=O)(=O)N2CCCCC2)cc1C(=O)N(CCc1ccccc1)Cc1ccccc1 | 13µM* | 9.3µM* | -4% | .
N#CCC(=O)Nc1ccc(C(=O)OCC(=O)Nc2ccc3ccccc3c2)cc1 | 13µM* | -14% | -3% | .
CC(=O)c1c(C)[nH]c(C(=O)Nc2cccc(C#N)c2)c1C | ? | ? | 1% | 6%
CCOC(=O)N1CCC(Nc2c(Nc3ccc(F)cc3)c(=O)c2=O)CC1 | 10µM* | ? | -4% | -1%
O=C(COC(=O)c1cccs1)NCCc1ccc(F)cc1 | -28% | 23% | -2% | .
Cc1ccc2[nH]c3c(c2c1)CN(C(=O)CN1CCN(Cc2ccc4c(c2)OCO4)CC1)CC3 | ? | 9.3µM* | 0% | -2%
COc1ccc(-c2onc(C)c2-c2ccc(C(=O)OC(C)C)o2)c(O)c1 | 1.3µM* | -9% | -20% | -68%
Cc1cccnc1NC(=O)c1ccc(S(=O)(=O)N2CCCCCC2)cc1 | ? | ? | -7% | .
COC(=O)C1=CN(Cc2ccccc2)C=C(C(=O)OC)C1c1cc(F)ccc1F | 7.4µM* | 7.4µM* | -3% | 5%
Cc1cnc(C(=O)NCCc2ccc(S(=O)(=O)NC(=O)NC3CCCCC3)cc2)cn1 | -17% | 6.7µM*! | -10% | 9%
Cc1ccccc1OCCC(=O)N1CCN(S(=O)(=O)c2ccc(F)cc2)CC1 | ? | -15% | -2% | -10%
CCn1c(=O)cc(OCC(=O)Nc2nc(C)cs2)c2ccccc21 | 6% | 2.1µM* | -2% | ?
COC(=O)c1ccc(C(=O)NC(=S)Nc2nc3c(s2)CC(C)CC3)cc1 (stereo unspecified) | 9% | -9% | 6% | -1%
O=C(COc1coc(CN2CCN(c3ccccc3)CC2)cc1=O)NC1CCCCC1 | 12µM* | ? | 8% | .
CCOC(=O)c1sc2ncn(/N=C/c3ccc(O)c(OC)c3)c(=O)c2c1C | -15% | 10% | -1% | -1%
Cc1cc(NC(=O)CCC(=O)N(CC(=O)NC2CCCC2)Cc2ccco2)no1 | -15% | . | 4% | -5%
COc1ccc(CNC(=O)C2CC(c3cccc([N+](=O)[O-])c3)=NO2)cc1 (stereo unspecified) | 78% | 131% | 4% | -47%
COc1ccc(C)cc1NC(=O)CN(c1ccccc1)S(C)(=O)=O | 2% | ? | -3% | -3%
CCN1CCN(c2ccc(S(=O)(=O)N3CCCCC3)cc2NC(=O)COc2cc(C)ccc2Cl)CC1 | 12µM* | 1.9µM* | 3% | .
CCC(C)NC(=O)CSC1=Nc2ccccc2C2=NC(CC(=O)NCc3ccccc3)C(=O)N12 (stereo unspecified) | 9.3µM* | -1% | -7% | 5%
CCc1cccc(CC)c1NC(=S)NCCc1c(C)[nH]c2ccc(C)cc12 | ? | 10µM* | ? | ?
O=C(NCc1cccs1)C1CCCN(S(=O)(=O)c2cccs2)C1 (stereo unspecified) | -6% | . | 0% | 4%
CC1CN(C(=O)CSc2nnc(-c3ccccc3)o2)CC(C)O1 (stereo unspecified) | -9% | -19% | 2% | 0%
Cc1nnc2ccc(-c3cccc(NS(=O)(=O)c4ccccc4[N+](=O)[O-])c3)nn12 | 52% | 2.9µM* | -1% | .

Screening data (PubChem)
